System: Vero E6 infected with SARS-CoV-2
Assay: inhibition of SARS-CoV-2 cytopathic effect; higher = more antiviral protection, active = above 15
Details: 48 h

Measured: inhibition of SARS-CoV-2 cytopathic effect

COc1cccc(OC)c1OCCNC[C@H]1COc2ccccc2O1
inactive: 1 nM -0.3% | 8.33 nM 0.6% | 100 nM 0.45% | 833.33 nM 0% | 10000 nM 0.85%

C[C@H](Cc1cc2c(c(C(N)=O)c1)N(CCCO)CC2)NCCOc1ccccc1OCC(F)(F)F [silodosin]
inactive: 1 nM 3.7% | 8.33 nM -1.05% | 100 nM 2.16% | 833.33 nM 2.24% | 10000 nM 3.11%

COc1ccc2c(c1)C(C(=O)N(Cc1ccc(N(C)C)cc1)c1ccc(C(C)C)cc1)CCC2 (stereo not given)
inactive: 1 nM -2.02% | 8.33 nM 0.34% | 100 nM 3.26% | 833.33 nM 1.87% | 10000 nM -3.29%

CC(C)C(=O)Oc1ccc(CO)cc1[C@H](CCN(C(C)C)C(C)C)c1ccccc1 [fesoterodine]
inactive: 1 nM -1.73% | 8.33 nM -0.18% | 100 nM -0.25% | 833.33 nM -2.34% | 10000 nM 0.84%

C[N+](C)(C)[C@@H](Cc1c[nH]c(=S)[nH]1)C(=O)O [L-ergothioneine]
inactive: 1 nM 1.26% | 8.33 nM -1.22% | 100 nM 2.33% | 833.33 nM 2.82% | 10000 nM 0.9%

CCCNCCc1ccc(NS(=O)(=O)c2ccc(OC(F)(F)F)cc2)cc1
inactive: 1 nM 2.87% | 8.33 nM 3.37% | 100 nM -0.23% | 833.33 nM 1.93% | 10000 nM -4.37%

CCCN(CC1CC1)c1nc(C)nc(Nc2c(Cl)cc(Cl)cc2Cl)c1Cl
inactive: 1 nM 4.5% | 8.33 nM 2.92% | 100 nM 1.63% | 833.33 nM 0.09% | 10000 nM 1.2%

COC(=O)Nc1ccc(-c2nc(N3CCOCC3)c3cnn(C4CCN(C(=O)OC)CC4)c3n2)cc1
inactive: 1 nM 1.39% | 8.33 nM 1.76% | 100 nM 4.01% | 833.33 nM 0.99% | 10000 nM 2.63%

CCCCCCCCCCCCCCCCCC(=O)OC[C@@H](O)[C@H]1OC[C@H](O)[C@H]1O [sorbitan-monostearate]
inactive: 1 nM 0.02% | 8.33 nM -1.4% | 100 nM 1.63% | 833.33 nM 2.62% | 10000 nM -0.38%

CCC[C@H](N[C@@H](C)C(=O)N1[C@H](C(=O)O)C[C@@H]2CCCC[C@@H]21)C(=O)O [perindoprilat]
inactive: 1 nM 4.13% | 8.33 nM -0.1% | 100 nM 3.43% | 833.33 nM 0.42% | 10000 nM -3.18%

CC(C)[C@@H](C)/C=C/[C@@H](C)[C@H]1CC[C@H]2/C(=C/C=C3\C[C@@H](O)CC[C@@H]3C)CCC[C@]12C [dihydrotachysterol]
inactive: 1 nM -0.76% | 8.33 nM 0.52% | 100 nM -1.39% | 833.33 nM -0.26% | 10000 nM -0.14%

CCC(=O)NS(=O)(=O)c1ccc(-c2c(-c3ccccc3)noc2C)cc1 [parecoxib]
inactive: 1 nM -0.31% | 8.33 nM 0.02% | 100 nM 1.66% | 833.33 nM 1.26% | 10000 nM -1.54%

COC(=O)c1c(C)[nH]c(C)c1C(=O)c1ccccc1Cc1ccccc1
inactive: 1 nM 1.06% | 8.33 nM -1.02% | 100 nM 0.4% | 833.33 nM -3.62% | 10000 nM -3.09%

O=c1c(O[C@@H]2O[C@H](CO)[C@H](O)[C@H](O)[C@H]2O)c(-c2ccc(O)c(O)c2)oc2cc(O)cc(O)c12 [hyperin]
inactive: 1 nM 0.95% | 8.33 nM 2.27% | 100 nM -0.59% | 833.33 nM -1.62% | 10000 nM 0.59%

CN(c1nccc(=O)[nH]1)C1CCN(c2nc3ccccc3n2Cc2ccc(F)cc2)CC1 [mizolastine]
inactive: 1 nM -1.24% | 8.33 nM -0.74% | 100 nM 0.47% | 833.33 nM 0.93% | 10000 nM -1.33%

N#Cc1cc(CN2CCC(Nc3ncnc4sc(Cl)cc34)CC2)ccc1F
inactive: 1 nM 6.81% | 8.33 nM 8.07% | 100 nM 7.98% | 833.33 nM 1.59% | 10000 nM 0.56%

C[N+](C)(C)CCCCCNCC12CC3CC(CC(C3)C1)C2
inactive: 1 nM -4.72% | 8.33 nM -5.14% | 100 nM -6.53% | 833.33 nM -6.39% | 10000 nM -4.67%

COc1ccc(OC)c([C@@H](O)CNC(=O)CN)c1 [midodrine]
inactive: 1 nM 1.29% | 8.33 nM 3.25% | 100 nM -1.42% | 833.33 nM 0.19% | 10000 nM -0.39%

c1ccc2c(c1)sc1ccccc12 [dibenzothiophene]
inactive: 1 nM -0.91% | 8.33 nM 1.31% | 100 nM 0.34% | 833.33 nM 0.07% | 10000 nM 0.68%

Clc1cccc(N2CCNCC2)c1
inactive: 1 nM -1.68% | 8.33 nM -2.45% | 100 nM -0.72% | 833.33 nM -3.2% | 10000 nM -2.99%

CCC(=O)N[C@@H]1Cc2ccccc2[C@H](c2ccccc2)C1
inactive: 1 nM 1.13% | 8.33 nM 2.8% | 100 nM 2.79% | 833.33 nM 3.72% | 10000 nM 2.13%

Cn1cc(C(=O)c2cccc3ccccc23)cc1C(=O)O [napirimus]
inactive: 1 nM -0.4% | 8.33 nM -1.83% | 100 nM 0.36% | 833.33 nM -1.9% | 10000 nM 1.11%

O=C(NCc1ccncc1)C12CC3CC(C1)CC(c1ccc(Cl)cc1)(C3)C2
inactive: 1 nM 2.05% | 8.33 nM -4% | 100 nM -2.61% | 833.33 nM -2.22% | 10000 nM -5.2%

C[C@@H](NCc1cc(Br)cc2nc(O)c(O)nc12)P(=O)(O)O
inactive: 1 nM -0.47% | 8.33 nM 3.65% | 100 nM -0.39% | 833.33 nM -1.72% | 10000 nM -3.97%

CNC(=O)c1ccc(-c2cnc3ncc(Cc4ccc5ncccc5c4)n3n2)cc1F
inactive: 1 nM 0.17% | 8.33 nM -1.02% | 100 nM -1.1% | 833.33 nM 2.22% | 10000 nM 7.85%

CC(C)(C)C(=O)OCOC(=O)[C@@H]1N2C(=O)C[C@H]2S(=O)(=O)C1(C)C [sulbactam-pivoxil]
inactive: 1 nM -1.2% | 8.33 nM -4.28% | 100 nM -7.15% | 833.33 nM 5.91% | 10000 nM -2.18%

CSc1ccc(C(=O)c2[nH]c(=O)[nH]c2C)cc1 [enoximone]
inactive: 1 nM -4.27% | 8.33 nM -5.05% | 100 nM -6.45% | 833.33 nM -4.44% | 10000 nM -2.39%

Cn1nnnc1SCC1=C(C(=O)O)N2C(=O)[C@@H](NC(=O)[C@H](OC=O)c3ccccc3)[C@H]2SC1 [cefamandole-nafate]
inactive: 1 nM -1.93% | 8.33 nM -0.03% | 100 nM -2.69% | 833.33 nM -3.24% | 10000 nM -0.65%

CCOC(=O)c1cnc2c(cnn2CC)c1NN=C(C)C [etazolate]
inactive: 1 nM -0.85% | 8.33 nM 4.04% | 100 nM 0.13% | 833.33 nM 1.35% | 10000 nM -1.47%

O=c1ccn([C@@H]2O[C@H](CO)[C@@H](O)[C@H]2O)c(=O)[nH]1 [uridine]
inactive: 1 nM 0.24% | 8.33 nM 0.14% | 100 nM 0.2% | 833.33 nM -1.16% | 10000 nM 2.27%

Cl/C(=C\n1cncn1)c1ccc(Cl)cc1Cl [loreclezole]
inactive: 1 nM 0.42% | 8.33 nM -1.72% | 100 nM -2.63% | 833.33 nM -0.72% | 10000 nM -1.41%

NNCCc1ccccc1 [phenelzine]
inactive: 1 nM 1.22% | 8.33 nM -0.85% | 100 nM -0.27% | 833.33 nM -0.81% | 10000 nM 3%

COc1cc(C)c(/C=C/C(C)=C/C=C/C(C)=C/C(=O)O)c(C)c1C [acitretin]
inactive: 1 nM 0.15% | 8.33 nM -1.89% | 100 nM 0.02% | 833.33 nM -0.64% | 10000 nM -0.58%

CCn1cc(C(=O)O)c(=O)c2cnc(N3CCNCC3)nc21 [pipemidic-acid]
inactive: 1 nM 0.65% | 8.33 nM 2.63% | 100 nM 1.17% | 833.33 nM -0.86% | 10000 nM 1.68%

CC(=O)Nc1ccc(OCC(O)CNC(C)C)cc1 (stereo not given) [practolol]
inactive: 1 nM 0.44% | 8.33 nM 0.3% | 100 nM 0.26% | 833.33 nM 2.84% | 10000 nM 5.44%

Cc1cc(C(N)=O)ccc1-n1c(CCC(=O)O)ccc1-c1ccc(-n2ccnc2)cc1
inactive: 1 nM -3.46% | 8.33 nM 2.86% | 100 nM 2.45% | 833.33 nM -1.56% | 10000 nM -2.98%

C[C@]12C/C(=C/O)C(=O)C[C@@H]1CC[C@@H]1[C@@H]2CC[C@@]2(C)[C@H]1CC[C@]2(C)O [Oxymetholone]
inactive: 1 nM 0.88% | 8.33 nM 0.02% | 100 nM 1.73% | 833.33 nM 0.45% | 10000 nM 1.57%

Cn1c2cc([S+](C)[O-])sc2c2cnn(Cc3cccc(N)c3)c(=O)c21 (stereo not given)
inactive: 1 nM -0.28% | 8.33 nM -0.88% | 100 nM 5.04% | 833.33 nM 3.73% | 10000 nM 4.31%

C[C@H](CSC(=O)c1ccccc1)C(=O)N1C[C@@H](Sc2ccccc2)C[C@H]1C(=O)O [zofenopril-calcium]
inactive: 1 nM 0.93% | 8.33 nM -2.52% | 100 nM -3.63% | 833.33 nM -4.57% | 10000 nM -1.54%

Cc1noc(C)c1-c1cc(O)cc([C@@H](O)c2ccccc2)c1
inactive: 1 nM -2.32% | 8.33 nM 1.84% | 100 nM -0.24% | 833.33 nM 1.24% | 10000 nM -8.49%

Reference: the supplement of paper PMC13380429
